Bioassay records as filed in PubChem BioAssay.
Most compounds without a hit are left out; they make up all but 8.3% or so of the library.
FBPA Giardia inh – Giardia lamblia aldolase inhibition. A8B2U2. purified Giardia FBPA. Potency, µM (titrated, usually from 59.6 µM), for inactives: top-dose activity, negative = inhibition, most hits filed as inhibitors. hit rate 0.71% among 290,000. AID 2451; note: potency is the fitted concentration of half-maximal effect; nearly all actives have a fitted effect of over 55% in size
Target sequence (A8B2U2 whole entry, looked up): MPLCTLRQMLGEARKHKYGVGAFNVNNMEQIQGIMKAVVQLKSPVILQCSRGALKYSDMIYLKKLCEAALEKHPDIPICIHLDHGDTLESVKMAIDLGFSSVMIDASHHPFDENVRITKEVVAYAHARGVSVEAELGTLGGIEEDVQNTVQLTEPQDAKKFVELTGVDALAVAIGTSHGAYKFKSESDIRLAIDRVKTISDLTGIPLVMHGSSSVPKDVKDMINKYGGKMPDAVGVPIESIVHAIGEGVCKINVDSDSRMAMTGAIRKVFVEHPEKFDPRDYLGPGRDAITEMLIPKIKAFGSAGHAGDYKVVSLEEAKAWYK
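Giardia FBPA (40 nM reagent) was preincubated 10 min at RT with compound (up to 57.5 uM final), then substrate plus GAPDH/TPI/NAD/arsenate coupling system with diaphorase/resazurin was added; resorufin fluorescence (525/598 nm) was read after 20 min.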
LASV entry inh – Lassa virus entry inhibition; Potency, µM (doses to about 37.9 µM), without a hit: top-dose activity change, negative = inhibition, usual class: inhibitors; Lassa virus pseudotype entry inhibition, cell reporter; hit rate 1.2% among 300,000; calls by dose curve; tested in HEK293 cells; note: potency is the fitted concentration of half-maximal effect; nearly all actives have a fitted effect of over 50% in size
HCV inh – HCV inhibition; Potency, µM (highest dose often 41.8 µM), for the others: at the top dose activity change, negative = inhibition, actives largely listed as inhibitors; hit rate 3.4% among 340,000; AID 651820; Huh7.5.1 HCVcc-Cre infection, luciferase reporter, 44 h; note: potency is the fitted concentration of half-maximal effect
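Reporter virus HCVcc-Cre (~0.5 moi) infects cells exposed to compound; seeding density 1,000 cells/well with 4 h settling beforehand. Luminescence, 15 sec read, taken 44 h post-infection following a 15 min RT substrate incubation.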
HCMV antiviral – blocks human cytomegalovirus replication. HFF cells, HCMV-luciferase reporter, 72 h; active compounds read low. activity change, negative = inhibition, % at 57.5 µM. hit rate 4.5% among 410,000. AID 1259415; in the data active = activity change below about -60%; inconclusive = no clear call, values can overlap the other calls; inactive = above about -39%
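Steps: HFFs plated, 16 h 37C; compounds added; HCMV-luciferase added to MOI 1 PFU/cell; 72 h 37C; OneGlo reagent, 5 min room temperature; luminescence read, normalized to controls.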
FMDV antiviral – foot and mouth disease virus antiviral activity | Potency, µM (doses to about 57.9 µM), without a hit: top-dose activity change, negative = inhibition, actives largely listed as inhibitors | hit rate 1.2% among 410,000 | FMDV antiviral cell-based qHTS; calls by dose curve; tested in HEK293T cells; note: read-out not given here; potency is the fitted concentration of half-maximal effect; nearly all actives have a fitted effect of over 45% in size
MARV entry inh – inhibitors of Marburg virus binding or cell entry | Marburg virus pseudotyped entry inhibition, cell reporter | Potency, µM (titrated, usually from 37.8 µM), inactives show top-dose activity change, negative = inhibition, most hits filed as inhibitors | hit rate 1.8% among 300,000; calls by dose curve; tested in HEK293 cells; note: potency is the fitted concentration of half-maximal effect
Active calls of the source: *; ? = inconclusive; nt = no result shown; + = active, no number; [ ] = dose if it differs, or a comment. Unless noted, calls come from the whole dose curve; as a rule, active = well fitted curve in the direction sought with a large enough effect; inconclusive = small, poorly fitted or top-dose-only effect, or another doubt; inactive = no such curve, though single readings can be large; an effect the other way counts as inactive or inconclusive. % is set by controls: 0 for no effect and ±100 for the full control effect.

SMILES	FBPA Giardia inh	LASV entry inh	HCV inh	HCMV antiviral	FMDV antiviral	MARV entry inh
COc1ccc(CNc2n[nH]c(-c3ccco3)n2)cc1OC	nt	-16%[46.1 µM]	nt	60	-12%	-7%[46.1 µM]
CC(C)OC(=O)CC(=O)CSc1nc2c(c(-c3cccs3)c1C#N)CCC2	3%	nt	10µM*	-19	-14%	nt
Cc1cccc(Nc2nc3c(S(=O)(=O)c4ccc(Br)cc4)nnn3c3ccsc23)c1C	nt	-24%[46.1 µM]	nt	25	-14%	nt
O=C(Nc1cccc(F)c1)C1CCN(S(=O)(=O)c2ccc3[nH]c4c(c3c2)CCCCC4)CC1	nt	?	nt	+	0%	nt
CSc1cccc(NC(=O)CN(C)S(=O)(=O)c2ccc3c(c2)CCCN3C(C)=O)c1	nt	-20%[46.1 µM]	nt	-18	-26%	nt
CCc1ccc(NC(=O)COC(=O)C2(c3ccc(Cl)cc3)CCCC2)cc1	0%	1%	?	-13	20µM*	24%
O=C1CSC2(C(=O)N(Cc3ccccc3F)c3ccccc32)N1c1ccc(F)cc1 (centres undefined)	nt	-8%[46.1 µM]	nt	-15	?	nt
O=C1[C@H]2[C@H]3[C@H](O)[C@H](O)C/C(=N\OCc4ccccc4)[C@@H]3CC[C@H]2C(=O)N1Cc1ccc2c(c1)OCO2	nt	nt	nt	nt	nt	-17%[14.2 µM]
CCc1cc2c(=O)[nH]c(-c3ccccn3)nc2s1	14%	5.6µM*	?	-101*	?	6.3µM*
CC(C)(C)OC(=O)N[C@@H](Cc1ccccc1)C(=O)N1CCC(C(=O)O)CC1	4%	5%	16%	-22	-10%	3%
Cc1ccc(C)c(C(=O)CSc2nnnn2C(C)C)c1	-5%	3%	?	86	32%	-1%
Nc1cc2c(cc1Br)[nH]c(=O)c1ccccc12	nt	?	?	-89*	-24%	?
COC(=O)CS(=O)(=O)c1nc2ccccc2nc1N1CCCCC1	nt	20%[46.1 µM]	nt	-66*	-14%	-29%[46.1 µM]
O=C(Nc1nc2ccc(Cl)cc2s1)c1ccc(N2CCCCC2)c([N+](=O)[O-])c1	1%	?	-2%	-67*	?	?
CCC(=O)Nc1nc(-c2ccc3c(c2)OCCO3)cs1	-3%	nt	?	61	0%	nt
Nc1ncnc2c(C3OC(CO)C(O)C3O)scc12 (centres undefined)	nt	?	?	-97*	-3%	?
Cc1cc(C)c(S(=O)(=O)Nc2ccccc2-c2ccccc2)c(C)c1	-27%	?	?	-79*	?	?
O=C(/C(=C/c1ccncc1)n1ccnc1)c1ccc(Cl)cc1Cl	3%	nt	2%	?	22µM*	nt
COC(=O)c1ccccc1NC1=C/C(=N\S(=O)(=O)c2cccs2)c2ccccc2C1=O	?	4.5µM*	8.9µM*	-30	2.5µM*	3.7µM*
CC(=O)N/C(=N\c1nc(C)cc(C)n1)Nc1ccc(NC(C)=O)cc1	nt	nt	nt	nt	nt	-20%[46.1 µM]
CC(C)(C)N1C(=O)[C@H]2[C@H]3[C@H](O)[C@H](O)C/C(=N/NC(=O)OCc4ccccc4)[C@H]3CC[C@@H]2C1=O	0%[12.9 µM]	nt	nt	nt	nt	nt
COC(=O)C(C)Sc1nc(NCc2ccccc2)nc(N(C)C)n1 (centres undefined)	-2%	12%	3.2µM*	-34	-13%	9%[46.1 µM]
COC(=O)N(C)C[C@H]1OCc2cn(nn2)CCCC(=O)N([C@H](C)CO)C[C@@H]1C	nt	nt	nt	21	nt	nt
O=C(Oc1ccc2ccccc2c1Br)N1CCCCCC1	6%	3.3µM*	-3%	-82*	0%	1.2µM*
COc1ccc(OC)c(CCNC(=O)c2cc3cccc4c3n2CC(C)S4)c1 (centres undefined)	nt	-11%[46.1 µM]	nt	0	-21%	nt
COc1ccccc1OCCC(=O)O	4%	25%[46.1 µM]	0%	-91*	-9%	1%[46.1 µM]
O=[N+]([O-])c1cccc(CN2CCN(Cc3ccc(Br)cc3)CC2)c1	?	nt	22µM*	-74*	?	nt
CCC(=O)NC(c1ccc(OC)cc1)c1cc(Cl)c2cccnc2c1O (centres undefined)	5%	2.8µM*	2.5µM*	34	-19%	2.2µM*
O=C(NC1CCCCC1)c1cc(Nc2cccc(C(F)(F)F)c2)nc2ccccc12	nt	?	nt	5	3%	nt
